According to PubChem BioAssay:
Active and inactive are the calls of the source.

assay: growth modulation of vineyard yeast isolate – strain RM11-1a, OD600, basal, 24 h, primary screen (AID 1177);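 also: cultures grown under basal conditions with no added stressor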; conditions: S. cerevisiae RM11-1a growth, OD600, 24 h; higher = more signal, called active from +8 up or from −8 down
Also: test concentration not given here.

z-score, inactive:
Cc1ccc(S[C@]2(C(=O)NCCCN(C)C)CC(=O)N(Cc3ccccc3)[C@@H]2c2ccc(CO)cc2I)cc1 -1.03
O=C1O[C@H](c2ccccc2)[C@H](c2ccccc2)N2[C@H]1[C@@H](C(=O)Nc1nc3ccccc3s1)[C@]1(C(=O)Nc3ccc(C#CC4(O)CCCCCC4)cc31)[C@H]2c1ccc(O)cc1 -0.124
O=C(NCc1ccccc1)[C@@]1(Cc2ccccc2)COC(c2ccc(OCCCO)cc2)=N1 3.65
C=C(CCCC)/C(=C/C[C@@H](OC(=O)c1ccncc1)c1ccc(CO)o1)c1cnc2ccccc2c1 -0.27
O=C1C2C=CC(C(O)C#Cc3ccccc3)N(Nc3ccccc3)C2C(=O)N1c1ccccc1 (configuration not stated) 0.143
CCCC=C(CCC)[C@@H](NC(=O)c1ccc(C(F)(F)F)cc1)c1ccccc1 0.513
COc1ccc(NN2C(C(O)c3cc(OC)c(OC)c(OC)c3)C=CC3C(=O)N(C4CCCCC4)C(=O)C32)cc1 (configuration not stated) 0.389
C#CCCCON=C1C[C@@H](O)[C@@H](O)[C@@H]2[C@@H]3C(=O)N(Cc4ccc5c(c4)OCO5)C(=O)[C@@H]3CC[C@@H]12 0.577
COC(=O)C1=CC(c2ccc(CO)cc2)=CC(c2cccs2)N(Cc2cccc(OC(F)(F)F)c2)C=C1C(=O)OC (configuration not stated) 1.62
O=C1O[C@H](c2ccccc2)[C@H](c2ccccc2)N2[C@H]1[C@@H](C(=O)NC[C@H](O)c1ccccc1)[C@]1(C(=O)Nc3ccc(C#CC4=CCCCC4)cc31)[C@H]2c1ccc(OCCO)cc1 3.28
CC[C@H]1C2=C3C(CC[C@H]4C(OC)OC[C@](C)([C@@H]34)N(C(=O)OC(C)(C)C)C2)C(CO)C1CO (some centres not stated) -0.681

assay: growth of efflux-deficient E. coli DRC39 – strain DRC39, OD650, 24 h, E. coli filamentation inducers, primary screen (AID 1178);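 also: growth measured as culture turbidity by optical density at 650 nm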; conditions: E. coli DRC39 acrAB, higher = more signal, called active from +8 up or from −8 down

z-score, inactive:
COC(=O)Cn1c(C(=O)N2CCCC2)cc2c1C[C@H]1CN(C(=O)c3ccccc3)[C@@](Cc3ccccc3)(C(=O)OC)[C@@H]21 -0.244
O=C1C[C@@](C(=O)NCCN2CCOCC2)(c2ccc([N+](=O)[O-])cc2)[C@@H](c2ccc(CO)cc2)N1C1CCCCC1 0.497
CC(=O)NCCCC[C@@H]1NC(=O)[C@H]2C[C@@H](C(=O)NCCCCCCN(C)C)[C@@H](c3cccc(OCCO)c3)N2C1=O 0.617
CC(C)(C)OC(=O)CC[C@]1(C(=O)N2CCCCC2)N=C(c2ccc(OCCCO)cc2)O[C@H]1c1ccccc1 0.627
CC(=O)NCCCC[C@@H]1NC(=O)[C@H]2C[C@@H](C(=O)NCCCCCCN(C)C)[C@@H](c3ccc(O)cc3)N2C1=O -1.04
O=C1C2C=CC(C(O)Cc3ccccc3)N(Nc3ccc([N+](=O)[O-])cc3)C2C(=O)N1c1ccccc1 (configuration not stated) -1.22
C=C(COC)C(=O)CC[C@H](OC(=O)c1ccccc1-c1ccccc1C(=O)O)c1cccc(OCCO)c1 -1.27
C=CC[C@@]1(C(=O)NCC(O)CO)N=C(c2ccc(OCCCO)cc2)O[C@@H]1c1ccccc1CN=[N+]=[N-] (some centres not stated) 0.613
O=C(CS)NCCCCCCNC(=O)[C@@H]1C[C@@H]2C(=O)N[C@@H](Cc3ccccc3)C(=O)N2[C@@H]1c1ccc(O)cc1 -0.288
C=CC[C@]1(C(=O)N2CCCCC2)N=C(c2ccc(OCCCO)cc2)O[C@H]1c1ccccc1N=[N+]=[N-] 0.16
COC(=O)[C@@]1(Cc2ccc(OC)cc2)[C@H]2c3cc(C(=O)N(C)C)n(Cc4ccc(C)c(F)c4F)c3C[C@H]2CN1C(=O)c1ccccc1 0.423
[N-]=[N+]=NCc1ccccc1C[C@]1(C(=O)N2CCCCC2)N=C(c2ccc(OCCCO)cc2)O[C@H]1c1ccccc1CN=[N+]=[N-] 0.0687
CC(C)[Si](OCC[C@H]1O[C@]2(C(=O)N(Cc3ccccc3)c3ccccc32)[C@@H](C)[C@@H]1[Si](C)(C)O)(C(C)C)C(C)C -0.297
C=CCC(OC(C)=O)[C@@H]1[C@@H](N(Cc2ccc(-c3cccc(C(F)(F)F)c3)o2)C(=O)Cc2ccc(F)cc2)c2cc(OCCCO)ccc2N1C(=O)c1ccc(-c2ccccc2)cc1 (some centres not stated) -0.124
C=C[C@H](OC)[C@@H](OC(=O)Nc1ccc(SC)cc1)c1ccc(O)c(F)c1 0.543
O=C1O[C@H](c2ccccc2)[C@H](c2ccccc2)N2[C@H]1[C@@H](C(=O)NC[C@H](O)c1ccccc1)[C@]1(C(=O)Nc3ccc(C#CC4(O)CCCCCC4)cc31)[C@H]2c1ccc(OCCO)cc1 1.66
CC(C)C[C@@H]1NC(=O)[C@H](CC(C)C)NC(=O)[C@@]23C(=O)N[C@@H](Cc4ccccc4)C2[C@H](C)[C@@]2(C)O[C@H]2C3/C=C/CC/C=C/CNC1=O (some centres not stated) 0.794
O=C1NC(=O)C2C1C=CC(C(O)C=Cc1ccc([N+](=O)[O-])cc1)N2Nc1ccccn1 (configuration not stated) 0.195
NC(=O)NCC#Cc1ccc2c(c1)[C@]1(C(=O)N2)[C@H](C(N)=O)[C@H]2C(=O)O[C@H](c3ccccc3)[C@H](c3ccccc3)N2[C@@H]1c1ccccc1OCCO 0.285
CCOC(=O)C[C@H]1[C@H](OC(=O)c2cc3ccccc3oc2=O)[C@@H](NC(=O)C2CCCCC2)c2cc(OCCCO)ccc2N1C(=O)c1ccc2ccccc2n1 0.205
COc1cc2c(cc1OC)CN(C(=O)[C@H]1[C@@H]3C(=O)O[C@@H](c4ccccc4)[C@@H](c4ccccc4)N3[C@@H](c3ccc(O)cc3)[C@]13C(=O)Nc1ccc(C#CC4(O)CCCCCC4)cc13)CC2 -0.463
O=C1OCCC/C=C\[C@H]2OC34C=CCN(CCN5CCOCC5)C(=O)[C@H]3N(CCCCCO)C(=O)[C@@H]4C12 (some centres not stated) 0.157
C[N+](C)(C)CCCCNC(=O)[C@H]1C[C@H]2C(=O)NCC(=O)N2[C@H]1c1cccc(OCCO)c1 -0.158
O=C1C[C@@](C(=O)NC2CC2)(c2ccc([N+](=O)[O-])cc2)[C@@H](c2ccc(CO)cc2I)N1CC12CC3CC(CC(C3)C1)C2 -0.56
C=C(CCCC)/C(=C/C[C@@H](OC(=O)c1ccncc1)c1cccc(OCCO)c1)c1cc(C(=O)OC)ccc1OC 1.81
Cc1ccc(S[C@]2(C(=O)NCCCN(C)C)CC(=O)N(Cc3ccccc3)[C@@H]2c2ccc(CO)cc2I)cc1 -0.361
O=C1O[C@H](c2ccccc2)[C@H](c2ccccc2)N2[C@H]1[C@@H](C(=O)Nc1nc3ccccc3s1)[C@]1(C(=O)Nc3ccc(C#CC4(O)CCCCCC4)cc31)[C@H]2c1ccc(O)cc1 -0.492
O=C(NCc1ccccc1)[C@@]1(Cc2ccccc2)COC(c2ccc(OCCCO)cc2)=N1 0.11
C=C(CCCC)/C(=C/C[C@@H](OC(=O)c1ccncc1)c1ccc(CO)o1)c1cnc2ccccc2c1 0.698
O=C1C2C=CC(C(O)C#Cc3ccccc3)N(Nc3ccccc3)C2C(=O)N1c1ccccc1 (configuration not stated) -0.169
CCCC=C(CCC)[C@@H](NC(=O)c1ccc(C(F)(F)F)cc1)c1ccccc1 0.0948
COc1ccc(NN2C(C(O)c3cc(OC)c(OC)c(OC)c3)C=CC3C(=O)N(C4CCCCC4)C(=O)C32)cc1 (configuration not stated) -1.02
C#CCCCON=C1C[C@@H](O)[C@@H](O)[C@@H]2[C@@H]3C(=O)N(Cc4ccc5c(c4)OCO5)C(=O)[C@@H]3CC[C@@H]12 0.571
COC(=O)C1=CC(c2ccc(CO)cc2)=CC(c2cccs2)N(Cc2cccc(OC(F)(F)F)c2)C=C1C(=O)OC (configuration not stated) 0.0045
O=C1O[C@H](c2ccccc2)[C@H](c2ccccc2)N2[C@H]1[C@@H](C(=O)NC[C@H](O)c1ccccc1)[C@]1(C(=O)Nc3ccc(C#CC4=CCCCC4)cc31)[C@H]2c1ccc(OCCO)cc1 -0.227
CC[C@H]1C2=C3C(CC[C@H]4C(OC)OC[C@](C)([C@@H]34)N(C(=O)OC(C)(C)C)C2)C(CO)C1CO (some centres not stated) -0.0328
